± gives the standard deviation of the averaged measurements.
Experiments:
IL-6-GFP PC-9GR = experiment: cell viability (CCK-8 OD) relative to DMSO control (fraction of control); higher = more viable cells; details: compound concentration: 10 uM; treatment time: 48 h
Outline: (§1)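 PC-9 and PC-9GR lung cancer cells overexpressing IL-6-GFP from a lentiviral construct were plated at 3000 cells/well in 96-well plates. Each compound from a purchased 510-compound library was added at a final 10 μM for 48 h, with a parallel plate set used for GFP imaging. Viability was measured by CCK-8 absorbance and expressed as each well's optical density divided by the vehicle (DMSO) control well, from two independent replicates.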

IL-6-GFP PC-9 = experiment: as above; details: compound concentration: 10 uM; treatment time: 48 h
Outline: as §1

Structure (SMILES) | cell viability (IL-6-GFP PC-9GR) | cell viability (IL-6-GFP PC-9)
CN1C2=CC(=O)/C(=N\NC(N)=O)C=C2CC1S(=O)(=O)[O-].[Na+] (stereo not drawn) [Carbazochrome sodium sulfonate (AC-17)] | 1.16 ± 0.028 | 1.04 ± 0.16
COC1OC2OC3(C)CCC4C(C)CCC(C1C)C24OO3 (stereo not drawn) [Artemether] | 1.29 ± 0.17 | 1.29 ± 0.052
CCCS(=O)(=O)Nc1ccc(F)c(C(=O)c2c[nH]c3ncc(-c4ccc(Cl)cc4)cc23)c1F [Vemurafenib (PLX4032, RG7204)] | 1.06 ± 0.1 | 1.05 ± 0.15
CC(=O)c1c(C)c2cnc(Nc3ccc(N4CCNCC4)cn3)nc2n(C2CCCC2)c1=O.O=S(=O)(O)CCO | 0.918 ± 0.1 | 0.811 ± 0.26
O=C(O)Cc1ccccc1Nc1c(Cl)cccc1Cl.OCCN1CCCC1 [Diclofenac Epolamine] | 1.34 ± 0.62 | 1.06 ± 0.16
COc1ccnc(CS(=O)c2nc3ccc(-n4cccc4)cc3[nH]2)c1C (stereo not drawn) [Ilaprazole] | 1.17 ± 0.38 | 1.29 ± 0.23
COc1cc2ncnc(Nc3ccc(F)c(Cl)c3)c2cc1OCCCN1CCOCC1.Cl [Gefitinib hydrochloride] | 0.91868 ± 0.00075 | 0.6584 ± 0.0058
Cc1c(-c2ccc(-c3ccccc3F)cc2)nc2ccc(F)cc2c1C(=O)O [Brequinar] | 0.402 ± 0.11 | 0.42356 ± 0.00032
CN1C(C(=O)Nc2ccccn2)=C(O)c2sccc2S1(=O)=O [Tenoxicam] | 1.16 ± 0.15 | 1.21 ± 0.1
CCC1(O)C(=O)OCc2c1cc1n(c2=O)Cc2cc3c(CN(C)C)c(O)ccc3nc2-1.Cl (stereo not drawn) [Topotecan HCl] | 0.451 ± 0.033 | 0.355 ± 0.11
CC(C)(C)c1nc(-c2cccc(NS(=O)(=O)c3c(F)cccc3F)c2F)c(-c2ccnc(N)n2)s1 | 1.14 ± 0.12 | 0.77 ± 0.035
COc1cc2nccc(Oc3ccc(NC(=O)NC4CC4)c(Cl)c3)c2cc1C(N)=O [Lenvatinib (E7080)] | 1.11 ± 0.064 | 0.9 ± 0.081
COc1cccc2c1C(=O)c1c(O)c3c(c(O)c1C2=O)CC(O)(C(=O)CO)CC3OC1CC(N)C(O)C(C)O1.Cl (stereo not drawn) [Doxorubicin (Adriamycin) HCl] | 0.159 ± 0.12 | 0.136 ± 0.03
Cc1nc(-c2ccc(OCC(C)C)c(C#N)c2)sc1C(=O)O [Febuxostat] | 1.38 ± 0.24 | 1.12 ± 0.27
CC1CC2C3CCC4=CC(=O)C=CC4(C)C3(F)C(O)CC2(C)C1(O)C(=O)COP(=O)([O-])[O-].[Na+].[Na+] (stereo not drawn) [Dexamethasone Sodium Phosphate] | 1.22 ± 0.16 | 0.831 ± 0.039
CC(=O)OCC(=O)C1(O)C(C)CC2C3CCC4=CC(=O)C=CC4(C)C3(F)C(O)CC21C (stereo not drawn) [Dexamethasone Acetate] | 0.9 ± 0.23 | 0.945 ± 0.21
C#Cc1cccc(Nc2ncnc3cc(OCCOC)c(OCCOC)cc23)c1.Cl [Erlotinib HCl (OSI-744)] | 0.817 ± 0.21 | 0.388 ± 0.33
Nc1nnc(-c2cccc(Cl)c2Cl)c(N)n1 [Lamotrigine] | 1.12 ± 0.3 | 1.05 ± 0.16
CCC(c1ccc(O)cc1)C(CC)c1ccc(O)cc1 (stereo not drawn) [Hexestrol] | 1.28 ± 0.31 | 1.16 ± 0.15
C=CC1CC1(NC(=O)C1CC(Oc2ncc(OC)c3ccc(Cl)cc23)CN1C(=O)C(NC(=O)OC(C)(C)C)C(C)(C)C)C(=O)NS(=O)(=O)C1CC1 (stereo not drawn) [Asunaprevir] | 1.24 ± 0.26 | 1.05 ± 0.46
CN1CCC(=C2c3ccccc3C=Cc3ccccc32)CC1.Cl [Cyproheptadine hydrochloride] | 0.784 ± 0.082 | 1.07 ± 0.17
CN(C(=O)c1c(O)c2ccccc2n(C)c1=O)c1ccccc1 [Roquinimex] | 0.937 ± 0.35 | 1.15 ± 0.038
O=C(OCC1OC(OC(=O)c2cc(O)c(O)c(OC(=O)c3cc(O)c(O)c(O)c3)c2)C(OC(=O)c2cc(O)c(O)c(OC(=O)c3cc(O)c(O)c(O)c3)c2)C(OC(=O)c2cc(O)c(O)c(OC(=O)c3cc(O)c(O)c(O)c3)c2)C1OC(=O)c1cc(O)c(O)c(OC(=O)c2cc(O)c(O)c(O)c2)c1)c1cc(O)c(O)c(OC(=O)c2cc(O)c(O)c(O)c2)c1 (stereo not drawn) [Tannic acid] | 1.05 ± 0.11 | 1.2 ± 0.23
Cc1ccc(NC(=O)c2ccc(CN3CCN(C)CC3)cc2)cc1Nc1nc(-c2cccnc2)cs1 [Masitinib (AB1010)] | 0.268 ± 0.05 | 0.366 ± 0.26
O=C([O-])c1cc(N=Nc2ccc(O)c(C(=O)[O-])c2)ccc1O.[Na+].[Na+] [Olsalazine Sodium] | 1.12 ± 0.053 | 1.25 ± 0.062
CN1CCC(NC(=O)Nc2ccc(C#N)cc2)CC1c1nc2ccccc2[nH]1 (stereo not drawn) | 0.848 ± 0.016 | 1.21 ± 0.033
COc1c(OC2OC(CO)C(O)C(O)C2O)cc2c(c1OC)-c1ccc(SC)c(=O)cc1C(NC(C)=O)CC2 (stereo not drawn) [Thiocolchicoside] | 1.18 ± 0.26 | 1.2 ± 0.12
COc1c2ccoc2cc2oc(=O)ccc12 [Bergapten] | 0.902 ± 0.041 | 0.8378 ± 0.0073
Cc1cn(-c2cc(NC(=O)c3ccc(C)c(Nc4nccc(-c5cnccn5)n4)c3)cc(C(F)(F)F)c2)cn1 [Radotinib] | 0.7942 ± 0.0035 | 1.1 ± 0.038

— the supplement of paper PMC8866396
